By residual activity is commonly meant the signal under treatment as a percentage of the control signal.

Assay [1] concerns the target T1, Serine/threonine-protein kinase TBK1 (Homo sapiens) (UniProt Q9UHD2).
T1 sequence (whole entry): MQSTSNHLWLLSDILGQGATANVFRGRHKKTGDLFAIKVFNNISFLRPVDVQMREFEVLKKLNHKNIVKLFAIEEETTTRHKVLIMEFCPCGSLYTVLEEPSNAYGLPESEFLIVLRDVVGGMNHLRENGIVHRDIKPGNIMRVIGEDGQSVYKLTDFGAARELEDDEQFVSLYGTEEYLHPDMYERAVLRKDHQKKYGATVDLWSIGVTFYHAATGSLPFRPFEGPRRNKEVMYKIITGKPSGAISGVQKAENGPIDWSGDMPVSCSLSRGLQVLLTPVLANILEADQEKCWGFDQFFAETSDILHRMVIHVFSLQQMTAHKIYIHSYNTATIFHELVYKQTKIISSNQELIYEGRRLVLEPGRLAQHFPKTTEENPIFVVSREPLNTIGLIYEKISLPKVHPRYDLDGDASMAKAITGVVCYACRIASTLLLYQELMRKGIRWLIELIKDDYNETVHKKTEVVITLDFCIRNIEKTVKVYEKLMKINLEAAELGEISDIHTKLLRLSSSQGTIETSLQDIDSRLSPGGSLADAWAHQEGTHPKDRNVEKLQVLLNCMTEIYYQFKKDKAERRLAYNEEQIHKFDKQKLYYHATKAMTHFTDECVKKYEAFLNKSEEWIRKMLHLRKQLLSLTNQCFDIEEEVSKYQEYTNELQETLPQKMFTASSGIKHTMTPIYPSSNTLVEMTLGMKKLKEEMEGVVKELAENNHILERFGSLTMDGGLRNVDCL
As to conditions: at 10 µM.

Assay [2] concerns the target T2, TGF-beta receptor type-1 (Homo sapiens) (UniProt P36897).
T2 sequence (whole entry): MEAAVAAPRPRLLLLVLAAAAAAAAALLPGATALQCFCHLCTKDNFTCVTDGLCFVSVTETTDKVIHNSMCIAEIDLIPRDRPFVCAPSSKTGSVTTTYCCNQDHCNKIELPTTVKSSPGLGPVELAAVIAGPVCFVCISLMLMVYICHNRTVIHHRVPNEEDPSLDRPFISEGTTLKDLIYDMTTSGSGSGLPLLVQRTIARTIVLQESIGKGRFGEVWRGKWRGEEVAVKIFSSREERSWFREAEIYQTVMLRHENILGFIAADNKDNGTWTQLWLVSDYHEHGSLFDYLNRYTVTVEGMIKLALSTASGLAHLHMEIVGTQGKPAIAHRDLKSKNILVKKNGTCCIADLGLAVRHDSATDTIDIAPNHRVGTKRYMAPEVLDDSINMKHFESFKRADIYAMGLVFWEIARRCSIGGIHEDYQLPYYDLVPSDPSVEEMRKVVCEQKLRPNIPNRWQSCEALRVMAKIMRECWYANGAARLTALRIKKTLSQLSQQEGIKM
As to conditions: at 1 µM.

In assay [3] the target is T2, TGF-beta receptor type-1 (Homo sapiens). The settings on record: at 10 µM.
For assay [4], the target named is Insulin-like growth factor 1 receptor (Homo sapiens) (UniProt P08069). As to conditions: at 1 µM.
For assay [5] the target is unchanged. The settings on record: at 10 µM.
Assay [6] has as its target T3, Inhibitor of nuclear factor kappa-B kinase subunit alpha (Homo sapiens) (UniProt O15111).
T3 sequence (whole entry): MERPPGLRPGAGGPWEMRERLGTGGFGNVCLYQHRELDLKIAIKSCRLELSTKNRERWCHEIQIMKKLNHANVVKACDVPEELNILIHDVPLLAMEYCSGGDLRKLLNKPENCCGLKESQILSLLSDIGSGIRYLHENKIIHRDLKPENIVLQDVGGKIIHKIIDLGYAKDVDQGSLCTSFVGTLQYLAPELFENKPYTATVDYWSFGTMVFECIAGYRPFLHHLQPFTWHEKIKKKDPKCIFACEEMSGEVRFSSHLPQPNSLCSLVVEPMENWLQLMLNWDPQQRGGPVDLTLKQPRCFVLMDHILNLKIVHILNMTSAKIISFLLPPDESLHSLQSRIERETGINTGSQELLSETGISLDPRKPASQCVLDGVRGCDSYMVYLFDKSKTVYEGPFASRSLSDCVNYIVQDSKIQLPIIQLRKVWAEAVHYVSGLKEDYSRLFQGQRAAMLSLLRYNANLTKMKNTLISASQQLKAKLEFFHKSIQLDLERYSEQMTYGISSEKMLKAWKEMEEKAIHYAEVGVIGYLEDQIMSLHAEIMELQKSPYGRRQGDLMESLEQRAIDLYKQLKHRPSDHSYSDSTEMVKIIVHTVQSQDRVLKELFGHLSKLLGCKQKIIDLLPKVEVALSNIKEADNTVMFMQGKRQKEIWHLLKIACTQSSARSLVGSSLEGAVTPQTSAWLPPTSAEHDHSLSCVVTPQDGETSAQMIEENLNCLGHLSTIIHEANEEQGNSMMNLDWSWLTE
As to conditions: at 1 µM.

For assay [7], the target named is T3, Inhibitor of nuclear factor kappa-B kinase subunit alpha (Homo sapiens). As to conditions: at 10 µM.
In assay [8] the target is T4, Inhibitor of nuclear factor kappa-B kinase subunit beta (Homo sapiens) (UniProt O14920).
T4 sequence (whole entry): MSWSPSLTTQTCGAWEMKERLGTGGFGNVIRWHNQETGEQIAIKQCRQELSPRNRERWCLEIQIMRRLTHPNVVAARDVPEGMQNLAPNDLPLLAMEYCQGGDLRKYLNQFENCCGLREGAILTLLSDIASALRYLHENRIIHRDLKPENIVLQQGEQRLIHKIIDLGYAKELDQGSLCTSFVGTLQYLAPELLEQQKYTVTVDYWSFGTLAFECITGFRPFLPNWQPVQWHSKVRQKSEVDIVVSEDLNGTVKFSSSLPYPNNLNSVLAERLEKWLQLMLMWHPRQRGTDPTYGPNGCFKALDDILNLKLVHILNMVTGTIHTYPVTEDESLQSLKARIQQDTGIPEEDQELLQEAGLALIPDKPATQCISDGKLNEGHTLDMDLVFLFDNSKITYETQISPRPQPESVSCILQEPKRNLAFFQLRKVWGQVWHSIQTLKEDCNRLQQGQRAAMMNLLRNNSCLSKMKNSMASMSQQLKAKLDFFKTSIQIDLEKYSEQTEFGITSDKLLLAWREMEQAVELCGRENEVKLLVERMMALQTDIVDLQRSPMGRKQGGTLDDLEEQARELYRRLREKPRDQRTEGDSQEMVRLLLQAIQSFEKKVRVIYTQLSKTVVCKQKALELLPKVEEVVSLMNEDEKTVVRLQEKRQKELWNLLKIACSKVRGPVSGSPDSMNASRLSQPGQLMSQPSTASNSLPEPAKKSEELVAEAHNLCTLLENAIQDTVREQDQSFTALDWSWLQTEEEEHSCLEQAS
The settings on record: at 1 µM.

The target in assay [9] is T4, Inhibitor of nuclear factor kappa-B kinase subunit beta (Homo sapiens). The settings on record: at 10 µM.
In assay [10] the target is Insulin receptor (Homo sapiens) (UniProt P06213). The settings on record: at 1 µM.
Sequence of Insulin receptor (Homo sapiens) (P06213 28-758 limits assumed): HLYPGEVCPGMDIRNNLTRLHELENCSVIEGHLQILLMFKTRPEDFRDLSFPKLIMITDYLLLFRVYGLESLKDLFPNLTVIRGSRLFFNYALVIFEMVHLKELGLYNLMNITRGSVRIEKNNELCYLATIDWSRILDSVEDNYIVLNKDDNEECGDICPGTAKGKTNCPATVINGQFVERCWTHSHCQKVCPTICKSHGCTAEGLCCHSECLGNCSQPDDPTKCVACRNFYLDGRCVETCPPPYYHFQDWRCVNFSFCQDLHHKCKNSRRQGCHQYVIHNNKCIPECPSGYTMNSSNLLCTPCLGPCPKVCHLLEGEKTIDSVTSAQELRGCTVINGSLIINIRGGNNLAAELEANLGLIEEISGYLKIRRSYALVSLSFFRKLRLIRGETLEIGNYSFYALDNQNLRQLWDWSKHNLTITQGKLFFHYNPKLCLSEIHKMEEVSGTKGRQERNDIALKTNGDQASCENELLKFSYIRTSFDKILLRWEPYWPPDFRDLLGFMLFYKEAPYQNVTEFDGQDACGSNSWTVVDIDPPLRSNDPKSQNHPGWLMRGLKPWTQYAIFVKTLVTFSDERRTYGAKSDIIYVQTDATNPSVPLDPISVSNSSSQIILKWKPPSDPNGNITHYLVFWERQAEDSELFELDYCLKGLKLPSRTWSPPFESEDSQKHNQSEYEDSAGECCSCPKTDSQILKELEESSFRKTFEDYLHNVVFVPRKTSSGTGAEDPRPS
Sequence of Insulin receptor (Homo sapiens) (P06213 763-1382 limits assumed): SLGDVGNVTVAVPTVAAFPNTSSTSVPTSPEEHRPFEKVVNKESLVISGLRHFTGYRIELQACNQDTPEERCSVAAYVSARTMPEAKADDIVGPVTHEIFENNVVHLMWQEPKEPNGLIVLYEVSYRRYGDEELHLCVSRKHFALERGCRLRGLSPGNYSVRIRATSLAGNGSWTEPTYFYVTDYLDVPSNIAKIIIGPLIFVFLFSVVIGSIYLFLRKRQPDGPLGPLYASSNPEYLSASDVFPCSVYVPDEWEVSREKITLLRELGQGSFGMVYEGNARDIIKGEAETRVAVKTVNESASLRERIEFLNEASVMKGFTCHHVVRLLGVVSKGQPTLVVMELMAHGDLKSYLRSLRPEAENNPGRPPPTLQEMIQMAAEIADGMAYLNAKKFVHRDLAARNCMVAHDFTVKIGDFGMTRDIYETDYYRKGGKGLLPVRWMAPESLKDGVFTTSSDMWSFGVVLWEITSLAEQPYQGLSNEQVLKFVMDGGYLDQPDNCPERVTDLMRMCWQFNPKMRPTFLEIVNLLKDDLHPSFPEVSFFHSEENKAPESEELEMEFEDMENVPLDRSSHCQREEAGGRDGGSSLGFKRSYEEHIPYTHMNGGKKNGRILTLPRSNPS

Sequence of Insulin-like growth factor 1 receptor (Homo sapiens) (P08069 31-736 limits assumed): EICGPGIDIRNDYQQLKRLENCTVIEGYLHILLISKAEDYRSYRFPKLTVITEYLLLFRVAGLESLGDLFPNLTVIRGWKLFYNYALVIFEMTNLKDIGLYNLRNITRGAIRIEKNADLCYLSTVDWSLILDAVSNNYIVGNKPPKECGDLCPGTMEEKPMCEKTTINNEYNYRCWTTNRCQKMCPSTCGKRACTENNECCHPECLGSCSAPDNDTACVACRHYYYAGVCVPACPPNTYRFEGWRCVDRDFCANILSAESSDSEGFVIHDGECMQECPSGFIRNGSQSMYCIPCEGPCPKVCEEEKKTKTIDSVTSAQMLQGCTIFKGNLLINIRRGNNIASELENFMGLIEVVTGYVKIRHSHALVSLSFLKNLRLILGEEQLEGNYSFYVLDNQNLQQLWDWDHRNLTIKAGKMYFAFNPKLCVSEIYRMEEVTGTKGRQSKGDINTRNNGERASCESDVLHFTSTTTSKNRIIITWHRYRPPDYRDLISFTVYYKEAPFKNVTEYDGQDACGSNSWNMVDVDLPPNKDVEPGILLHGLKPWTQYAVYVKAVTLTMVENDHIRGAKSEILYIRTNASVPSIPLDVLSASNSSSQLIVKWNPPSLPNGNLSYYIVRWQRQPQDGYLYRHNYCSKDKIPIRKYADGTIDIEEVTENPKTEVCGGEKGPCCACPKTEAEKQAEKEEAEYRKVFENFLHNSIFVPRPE
Sequence of Insulin-like growth factor 1 receptor (Homo sapiens) (P08069 741-1367 limits assumed): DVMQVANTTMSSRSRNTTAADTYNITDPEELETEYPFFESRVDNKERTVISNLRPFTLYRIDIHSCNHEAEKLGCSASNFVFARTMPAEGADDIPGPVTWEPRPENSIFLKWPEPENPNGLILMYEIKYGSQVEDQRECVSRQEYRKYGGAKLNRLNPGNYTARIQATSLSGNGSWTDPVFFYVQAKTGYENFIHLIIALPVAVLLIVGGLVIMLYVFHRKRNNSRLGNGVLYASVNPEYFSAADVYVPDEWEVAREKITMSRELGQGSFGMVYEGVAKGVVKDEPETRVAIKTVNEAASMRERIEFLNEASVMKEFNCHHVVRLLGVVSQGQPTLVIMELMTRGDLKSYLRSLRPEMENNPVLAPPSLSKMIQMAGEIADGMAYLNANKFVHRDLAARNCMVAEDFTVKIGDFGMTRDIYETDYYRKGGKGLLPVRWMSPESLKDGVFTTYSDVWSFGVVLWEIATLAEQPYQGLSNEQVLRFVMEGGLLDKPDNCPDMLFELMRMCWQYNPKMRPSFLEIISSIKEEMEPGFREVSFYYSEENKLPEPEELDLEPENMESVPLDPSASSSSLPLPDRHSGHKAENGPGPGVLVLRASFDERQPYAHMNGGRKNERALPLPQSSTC

For `COc1cccc(-c2cc(=O)c3ccccc3o2)c1N`, the residual activity was found to be 95% in assay [1]; 104% in assay [2]; 93% in assay [3]; 93% in [4]; 97% in assay [5]; 105% in assay [6]. For the same compound, the residual activity turned out to be 97% in assay [7], 125% in assay [8], 109% in [9] and 109% in [10].

These data come from ChEMBL document CHEMBL2218924, “A broad activity screen in support of a chemogenomic map for kinase signalling research and drug discovery” (Biochem J, 2013).
